# Sampled rows, rich in hits. Any-hit rate of the full collection: about 3%.
# pS6 MEF inh: Acumen qHTS Assay for Inhibitors of the mTORC1 Signaling Pathway in MEF (Tsc2-/-, p53-/-) Cells: Sytravon. Tsc2-/- p53-/- MEF, phospho-rpS6 immunofluorescence/PI, 24 h. Potency, µM (series often up to 38.3 µM), inactives show at the highest dose activity change, negative = inhibition, actives largely listed as inhibitors. 44,000 tested, 0.78% active. AID 493208, 2011;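 further: potency means the concentration at half of the fitted maximal effect; plate controls were DMSO for no effect and rapamycin for full effect; nearly all actives have a fitted effect of over 50% in size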
#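 Cell-based qHTS: Tsc2-/- p53-/- MEF, 24 h cpd, 37 °C; fix/perm, anti-phospho-S6 Alexa-488 + PI; Acumen 488 nm scan; pS6/PI ratio, % positive cells; rapamycin 7.5 nM = inhibition ref; PI count = viability.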
# p53null 32C tox: qHTS Screen for Compounds that Selectively Target Cancer Cells with p53 Mutations: Cytotoxicity of p53 Null Cells at the Permissive Temperature. H1299-neo p53 null cells, ATP luminescence, 24 h, 32C. Potency, µM (top dose mostly 46.1 µM), for the others: top-dose activity change, negative = cytotoxicity, most hits filed as cytotoxic. 55,000 tested, 0.62% active. AID 903, 2007;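 further: potency means the concentration at half of the fitted maximal effect; 0% = DMSO only and -100% = full killing by 100 µM tamoxifen; nearly all actives have a fitted effect of over 55% in size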
#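 H1299-neo (p53 null) cells, 600/well, treated 24 h at 32C with compound up to 46 uM; ATPlite luminescence viability, normalized to DMSO and 100 uM tamoxifen; AC50 by Hill fit.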
# p53null 39C kill: qHTS Screen for Compounds that Selectively Target Cancer Cells with p53 Mutations: Cytotoxicity of p53 Null Cells at the Nonpermissive Temperature; Potency, µM (series often up to 46.1 µM), for inactives: at the highest dose activity, negative = cell killing, hits mostly cytotoxic; H1299 p53-null (neo) cells, 39C, ATPlite viability, 24 h; 55,000 tested, 0.97% active;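 further: potency means the concentration at half of the fitted maximal effect; 0% = DMSO only and -100% = full killing by 100 µM tamoxifen; nearly all actives have a fitted effect of over 50% in size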
#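 Temperature-shift cytotoxicity format: compound titrations on p53-null or A138V-expressing H1299 cells held 24 hr at 39C, cell ATP then measured, AC50 from Hill model.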
# S16 viability: Cell viability qHTS assay in S16 Pmp22-F2sN cells; S16 Pmp22-F2sN Schwann cells viability, CellTiter-Glo, 24 h; Potency, µM (doses to about 57.5 µM), inactives show top-dose activity change, negative = cytotoxicity, usual class: cytotoxic; 43,000 tested, 0.48% active; AID 1508642, 2021; further: potency means the concentration at half of the fitted maximal effect; on the % scale 0 is the no-effect control and ±100 the full control effect; nearly all actives have a fitted effect of over 65% in size
#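 S16 Schwann cells carrying the Pmp22-F2sN reporter, seeded in 1536-well format, were exposed to library compounds for 24 h at 37C. Viability was read as CellTiter-Glo luminescence after 15 min at room temperature.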
# SKOV3 invasion: Primary qHTS assay for Inhibitors of ovarian cancer metastasis using an organotypic tumor microenvironment (TME) model; SKOV3ip1-GFP adhesion/invasion on 3D omental model, fluorescence; Potency, µM (highest dose often 45.8 µM), for inactives: at the top dose activity change, negative = inhibition, hits mostly inhibitors; 46,000 tested, 0.1% active; AID 1963576, 2024;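 further: potency means the concentration at half of the fitted maximal effect; plate controls were DMSO wells for no effect and tomatine positive control wells for full effect; nearly all actives have a fitted effect of over 65% in size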
#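 A 3D layer of primary human omental fibroblasts, mesothelial cells, fibronectin and collagen I, grown 48 hr, received SKOV3ip1-GFP cells in serum-free medium plus compounds at 0.36-46 umol/L. After 2 hr RT and 16 hr 37 C, fixed adherent GFP cells were counted; normalized to DMSO and tomatine.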
# PMP22 txn: Cell-based coincidence reporter assay to measure PMP22 gene transcription in S16 Pmp22-F2sN cells - Primary screen; S16 Pmp22-F2sN Schwann cells (luciferase reporters placed in the Pmp22 gene), FLuc/NLuc coincidence luminescence, 24 h; Potency, µM (highest dose often 57.5 µM), without a hit: at the top dose activity change, negative = inhibition, most hits filed as inhibitors; 43,000 tested, 2% active; active means clear falling dose curves in both reporters; inconclusive means both reporters move, but less clearly or upward; inactive means either reporter flat; the % is the NLuc reporter signal; further: potency means the concentration at half of the fitted maximal effect; on the % scale 0 is the no-effect control and ±100 the full control effect
#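 Transcriptional readout in edited S16(c9) cells: two luciferases reported from the Pmp22 locus, measured in turn after 24 h compound incubation.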
# NLuc sat counter: Biochemical NLuc saturation counterscreen for small molecule modulators of PMP22 gene expression - Nano-Glo assay; shares compounds with PMP22 txn; Secreted NLuc enzyme (filtered S16 cell medium), Nano-Glo luminescence; Potency, µM (doses to about 57.5 µM), inactives show at the highest dose activity change, negative = inhibition, most hits filed as inhibitors; 690 tested, 4% active; further: potency means the concentration at half of the fitted maximal effect; on the % scale 0 is the no-effect control and ±100 the full control effect
# NLuc Km ctr: Biochemical coelenterazine-based NLuc counterscreen for small molecule modulators of PMP22 gene expression - Km assay. shares compounds with PMP22 txn. secreted NLuc enzyme, coelenterazine luminescence, Km conditions. Potency, µM (top dose mostly 57.5 µM), for the others: top-dose activity change, negative = inhibition, actives largely listed as inhibitors. 690 tested, 5% active. AID 1508639, 2021; further: potency means the concentration at half of the fitted maximal effect; on the % scale 0 is the no-effect control and ±100 the full control effect
# FLuc counter: Biochemical FLuc counterscreen for small molecule modulators of PMP22 gene expression. shares compounds with PMP22 txn. Potency, µM (doses to about 57.5 µM), for inactives: top-dose activity, negative = inhibition, actives largely listed as inhibitors. purified P. pyralis FLuc, luminescence, 10 min. 690 tested, under 10 active; further: % of control where 0% means no effect
# Target sequence (P08659 whole entry, looked up): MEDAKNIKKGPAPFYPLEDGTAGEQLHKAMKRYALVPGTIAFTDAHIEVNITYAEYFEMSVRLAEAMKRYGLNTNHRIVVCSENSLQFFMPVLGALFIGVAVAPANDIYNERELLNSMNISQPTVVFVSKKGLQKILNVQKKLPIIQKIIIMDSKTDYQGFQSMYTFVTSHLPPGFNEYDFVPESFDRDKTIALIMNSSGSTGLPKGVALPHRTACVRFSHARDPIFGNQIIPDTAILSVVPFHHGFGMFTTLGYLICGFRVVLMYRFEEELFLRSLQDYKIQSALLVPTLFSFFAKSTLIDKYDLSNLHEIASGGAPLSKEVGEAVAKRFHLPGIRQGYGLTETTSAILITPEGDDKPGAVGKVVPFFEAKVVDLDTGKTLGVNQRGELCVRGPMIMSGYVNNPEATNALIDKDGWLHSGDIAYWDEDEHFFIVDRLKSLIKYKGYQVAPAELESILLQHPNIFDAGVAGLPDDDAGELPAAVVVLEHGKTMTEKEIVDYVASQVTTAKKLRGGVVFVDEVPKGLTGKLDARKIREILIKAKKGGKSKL
# S16 F2sN tox cnf: Cell viability qHTS assay in S16 Pmp22-F2sN cells - Confirmatory screen; S16 Schwann cells viability, CellTiter-Glo ATP luminescence, 24 h; AID 1508641, 2021; 690 tested, 7% active; Potency, µM (top dose mostly 57.5 µM), for the others: top-dose activity change, negative = viability loss, actives largely listed as cytotoxic; shares compounds with PMP22 txn; further: potency means the concentration at half of the fitted maximal effect; on the % scale 0 is the no-effect control and ±100 the full control effect
# PMP22 txn cnf: Cell-based coincidence reporter assay to measure PMP22 gene transcription in S16 Pmp22-F2sN cells - Confirmatory screen | shares compounds with PMP22 txn | S16 Schwann cells Pmp22-F2sN, dual luciferase, 24 h | Potency, µM (top dose mostly 57.5 µM), for the others: at the highest dose activity change, negative = inhibition, most hits filed as inhibitors | 690 tested, 22% active; active means clear falling dose curves in both reporters; inconclusive means both reporters move, but less clearly or upward; inactive means either reporter flat; the % is the FLuc reporter signal; further: potency means the concentration at half of the fitted maximal effect
# PMP22 prot conf: Cell-based HiBiT reporter assay to measure PMP22 protein expression in S16 Pmp22-HiBiT cells - Confirmatory screen. shares compounds with PMP22 txn. S16 Schwann cells Pmp22-HiBiT, luminescence, 48 h. Potency, µM (series often up to 27.9 µM), inactives show at the top dose activity change, negative = inhibition, most hits filed as inhibitors. 95 tested, under 10 active. AID 1508647, 2021
# Target sequence (P25094 whole entry, looked up): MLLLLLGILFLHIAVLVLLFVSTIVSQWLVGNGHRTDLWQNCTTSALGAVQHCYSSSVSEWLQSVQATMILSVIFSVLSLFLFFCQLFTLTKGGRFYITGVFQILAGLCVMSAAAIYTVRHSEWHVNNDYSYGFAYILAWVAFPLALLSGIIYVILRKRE
# Numbers without * were called inactive; i = inactive; ? = inconclusive; · = not tested or not shown. Unless noted, the call rests on the fitted dose curve; in most records, active means well fitted curve in the direction sought with a large enough effect; inconclusive means small, poorly fitted or top-dose-only effect, or another doubt; inactive means no such curve, though single readings can be large; an effect the other way counts as inactive or inconclusive.
SMILES,pS6 MEF inh,p53null 32C tox,p53null 39C kill,S16 viability,SKOV3 invasion,PMP22 txn,NLuc sat counter,NLuc Km ctr,FLuc counter,S16 F2sN tox cnf,PMP22 txn cnf,others
COC(=O)c1c(-c2ccc(Cl)cc2)noc1N1CCN(c2cccc(C(F)(F)F)c2)CC1,?,-18.2%,15.0%,?,?,5.39µM*,-0.6%,-2.8%,0.9%,?,16.3µM*,PMP22 prot conf=84.1%
Cc1ccc(NS(=O)(=O)c2cc(-c3cc(C)no3)ccc2C)c(Cl)c1,-1.0%,-4.2%,?,1.9%,1.0%,?,·,·,·,·,·,
CCc1ccc(NCc2cc3cc(OC)c(OC)cc3n(CC(=O)Nc3cc(C)ccc3C)c2=O)cc1,1.8%,6.8%,-15.2%,8.4%,i,11.3µM*,-10.7%,8.7%,-1.1%,-10.0%,?,
COc1ccccc1N1CCN(c2ncnc3c2cnn3-c2cc(Cl)ccc2C)CC1,2.6%,?,4.8%,?,-4.8%,8.43µM*,?,?,2.8%,?,?,
N#Cc1ccc(COC[C@H]2O[C@@H](n3c(NCc4ccc(Cl)c(Cl)c4)nc4c(N)ncnc43)[C@@H](O)[C@@H]2O)cc1,·,·,·,·,-19.8%,·,·,·,·,·,·,
Clc1cccc(-n2ncc3c(NC4CCCCCC4)ncnc32)c1,-7.2%,-8.0%,?,?,?,?,·,·,·,·,·,
Cc1cccc(-c2c3c(=O)n(C)c(=O)n(C)c3c3c(C)nc4ccccc4n23)c1,-12.4%,6.7%,2.5%,-25.1%,8.1%,13.3µM*,-7.0%,-14.6%,1.7%,4.5%,-52.7%,
CC1(C)CCC(CN2CCN(c3ccc(C(=O)NS(=O)(=O)c4ccc(NCC5CCOCC5)c([N+](=O)[O-])c4)c(Oc4cnc5[nH]ccc5c4)c3)CC2)=C(c2ccc(Cl)cc2)C1,·,·,·,·,22.1%,·,·,·,·,·,·,
Cc1cc(Br)ccc1NC(=O)C1CCCN(S(=O)(=O)c2cccc3nonc23)C1 (stereo unspecified),-16.2%,-7.4%,-21.0%,13.1%,i,?,·,·,·,·,·,
Cc1cc(NC(=O)C2CCCN(S(=O)(=O)c3cccc4nonc34)C2)ccc1Br (stereo unspecified),3.5%,4.5%,-21.2%,?,i,17.8µM*,-0.9%,2.8%,3.1%,-12.5%,17.2µM*,PMP22 prot conf=30.3%
CCOc1ccc(NC(=O)Cn2c(=O)n(Cc3ccc4c(c3)OCO4)c(=O)c3ccc(C(=O)NC4CCCCC4)cc32)cc1,-0.2%,-2.7%,26.9%,1.4%,i,16.8µM*,3.8%,10.0%,-0.4%,?,12.5µM*,

# Bioassay records: PubChem, National Center for Advancing Translational Sciences (NCATS)
